Compound activity (PubChem BioAssay)
Only some compounds are listed: those with a hit (about 6% of all), similar ones and a draw of the others.
BCR signal inh – inhibitors of chronic active B-cell receptor signaling. Potency, µM (highest dose often 46.1 µM), for the others: at the top dose activity change, negative = inhibition, hits mostly inhibitors. ABC-DLBCL IkBa-CBG/CBR reporter, luminescence ratio, 4 h. 340,000 compounds, 0.05% hits; active = well fitted inhibition curve with a large enough effect in the signal ratio, with a control signal flat, not every such curve was filed as active; inconclusive = small, poorly fitted or top-dose-only effect, or effect the other way, or a change in a side signal; the % refers to the signal ratio;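 note: potency is the fitted concentration of half-maximal effect; plate controls were basal doxycycline-induced cells for no effect and cells given 10 µM MG132 for full effect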
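Concentration-response series (up to 46 uM) were applied to TMD8 dual-reporter cells for 4 h at 37C with doxycycline. Green/red ratio, after filter-overlap correction, defined %Activity; red signal alone was normalised to basal cells and zero luminescence.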
D1 antagonist – antagonists of human D1 dopamine receptor. HEK293 TREx D1 cells, calcium flux, dopamine EC80; active compounds read low. activity change, negative = inhibition, % at 10 µM. 360,000 compounds, 3.2% hits. AID 504652; in the data active = activity change below about -30%; note: % is set by controls: 0 for no effect and ±100 for the full control effect
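Cells carrying a force-coupled, tetracycline-inducible human D1 receptor report calcium flux. Each well gets a 10 s baseline, compound with 180 s monitoring, then an EC80 dopamine stimulus with a second 180 s kinetic read.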
D1 PAM – human D1 dopamine receptor positive modulation | P21728 | HEK293 TREx D1 cells, calcium flux, dopamine EC20 potentiation | potentiation, % at 10 µM | 360,000 compounds, 0.036% hits | AID 504651; in the data active = potentiation above about 30%; note: 0% is about no effect
DRD3 antagonist – blocks the human D3 dopamine receptor. D3R cells, DiscoveRx beta-arrestin luminescence, antagonist mode; active compounds read low. P35462. 360,000 compounds, 2.5% hits. AID 652054. max response, negative = inhibition, %; in the data active = max response below about -50%; inconclusive = no clear call, values can overlap the other calls; note: % is set by controls: 0 for no effect and ±100 for the full control effect
Target sequence (P35462 whole entry, looked up): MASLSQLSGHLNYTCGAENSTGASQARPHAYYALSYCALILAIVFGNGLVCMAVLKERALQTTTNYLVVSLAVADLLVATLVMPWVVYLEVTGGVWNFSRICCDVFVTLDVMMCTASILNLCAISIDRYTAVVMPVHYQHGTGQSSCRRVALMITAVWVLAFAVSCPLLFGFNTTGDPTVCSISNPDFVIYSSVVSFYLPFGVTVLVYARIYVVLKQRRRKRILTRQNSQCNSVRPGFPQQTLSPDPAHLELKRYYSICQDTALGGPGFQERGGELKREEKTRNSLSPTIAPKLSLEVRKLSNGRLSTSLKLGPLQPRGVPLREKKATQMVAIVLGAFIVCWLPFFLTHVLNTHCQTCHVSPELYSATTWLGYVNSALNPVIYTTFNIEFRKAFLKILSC
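Cells plated overnight at 1500 cells/well, then exposed to library compounds with dopamine controls for 90 minutes at 37 degrees C. DiscoveRx reagent added for 30–60 minutes at room temperature; luminescence read, quantitative HTS format.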
D1 ag – human D1 receptor agonism; P21728; 360,000 compounds, 1% hits; HEK293 T-REx D1 cells, calcium flux, agonist mode; AID 504660; activation, % at 2 µM; in the data active = activation above about 30%; note: 0% is about no effect
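Inducible HEK293 T-REx D1 cells, force-coupled to calcium signalling, were plated at 4000 cells/well with tetracycline and held overnight at 30 C. After no-wash calcium dye loading, compound-evoked calcium rise over 180 s flagged agonists.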
D3 ag – activates the human D3 dopamine receptor. 410,000 compounds, 0.58% hits. max activation, %. P35462. AID 652048. D3R DiscoveRx beta-arrestin cells, luminescence, 90 min; in the data active = max activation above about 30%; note: 0% is about no effect
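Cells at 1500/well, incubated overnight, then treated with pinned compounds (dopamine as control) for 90 min at 37 degrees C. DiscoveRx reagent added for 30 - 60 minutes at room temperature; luminescence read.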
Numbers without * were called inactive; u = inconclusive; x = not tested or not shown; ! = repeats disagree.

SMILES	BCR signal inh	D1 antagonist	D1 PAM	DRD3 antagonist	D1 ag	D3 ag
O=C1CN(C(=O)COC(=O)c2ccccc2Br)c2ccccc2N1	-11.1%	-16.3	x	-55.0*	22.0	-16.8
Cc1c(C)n(CC(O)CSc2ccccc2)c2ccccc12 (stereo not given)	x	x	x	2.6	x	5.8
CC1CCCCN1C(=O)CSc1nnc2c(n1)[nH]c1ccc(F)cc12 (stereo not given)	0.9%	-3.9	1.2	9.1	0.0	-1.0
CCCC(C)C(=O)Nc1ncc(S(=O)(=O)c2ccc([N+](=O)[O-])cc2)s1 (stereo not given)	-0.6%	-68.4*	6.5	7.4	58.9*	-1.5
COc1cccc(COC(=O)C2CCN(S(=O)(=O)c3ccc(F)cc3)CC2)c1OC	-4.9%	-9.1	-6.0	-14.3	30.8*	3.3
O=C(Nc1ccc(C(=O)NCCCN2CCN(c3ccc(F)cc3)CC2)cc1)C1=CSCCO1	-21.1%	-78.5*	-16.9	-92.4*	62.5*	-22.1
O=C(c1ccc(NC2=NC3CS(=O)(=O)CC3S2)cc1)N1CCN(c2ccc(F)cc2)CC1 (stereo not given)	-9.4%	-2.1	-0.8	-6.7	3.2	5.3
Brc1ccc(-c2nn3c(Cc4ccccc4)nnc3s2)o1	-4.9%	0.1	-1.1	-3.6	1.5	-4.1
COc1cc(NC(=S)NC(=O)CCc2ccccc2)cc(OC)c1	-0.1%	-4.1	-9.1	-52.5*	19.3	-11.6
C[C@H](NC(=O)c1nc[nH]c1C(=O)N[C@@H](Cc1ccccc1)C(=O)OC(C)(C)C)C(=O)OCc1ccccc1	-0.8%	3.9	-2.1	u	5.7	-15.5
COc1ccc(CNC(=O)c2ccc(Cn3c(=O)c4cccn4c4cccnc43)cc2)c(OC)c1	x	6.9	0.3	x	1.1	8.2
CC(C)n1cc(C(=O)c2cc(Br)ccc2O)cc(C#N)c1=O	-41.0%	1.6	-1.4	-67.0*	0.1	6.4
CC(=O)c1c(C)oc2ccc(N(C(C)=O)S(=O)(=O)c3ccc(Br)cc3)cc12	x	x	x	11.1	x	4.3
O=C(O)c1ccc(N=Nc2c(O)ccc3ncccc23)cc1	u	-1.2	-6.2	-75.3*	1.3	-8.3
CCOc1ccc(C(=O)N2CCN(Cc3cc(=O)n4nc(-c5ccccc5Cl)sc4n3)CC2)cc1	x	8.4	-0.7	x	-0.8	7.1
COc1ccc([C@H]2CC(=O)C=C(c3cccc(C(C)C)c3)C2)cc1	5.8%	-25.2	-3.6	-60.8*	9.6	-55.9
COC(=O)CC1Oc2ccc(Cl)cc2-n2cc(-c3ccc(F)cc3)nc21 (stereo not given)	x	2.7	-0.6	x	2.0	49.7*
Cc1c(C(=O)NCCc2ccc(Cl)cc2)sc2nc3n(c(=O)c12)CCCC3	x	-1.8	-0.5	x	99.1*	-10.6
O=[N+]([O-])c1ccc(CSc2ccccn2)cc1	u	-3.8	-0.8	8.8	1.5	0.7
CCOC(=O)C1CCN(Cc2ccccc2C(F)(F)F)CC1	-1.0%	1.7	-1.8	-12.0	0.0	-22.8
O=C1Nc2ccccc2N(O)N1c1ccc(S(=O)(=O)Nc2ccccn2)cc1	4.2%	-50.1*	-2.0	-13.5	0.3	-3.7
CCCCCc1cc(=O)oc2c(C(CCN3CCCCC3)c3ccc4c(c3)OCO4)c(OC)cc(OC)c12 (stereo not given)	-16.6%	1.5	-9.4	-19.6	21.2	-62.5
CC(=O)NC(c1cccc(F)c1)c1nc(-c2cnn(C)c2)cs1 (stereo not given)	x	x	x	-52.7*	x	-24.6
Cc1sc2ncnc(SCC(=O)N3CCCC(C(F)(F)F)C3)c2c1C (stereo not given)	0.4%	-38.1*	6.0	13.3	0.9	-9.3
O=[N+]([O-])c1ccc(CS(=O)(=O)N2CCN(c3ccccc3)CC2)cc1	u	-30.2*	x	-8.7	9.2	-7.6
SMILES	BCR signal inh	D1 antagonist	D1 PAM	DRD3 antagonist	D1 ag	D3 ag
COc1ccc(C(CNC(=O)COc2ccc(Cl)cc2C)N2CCCCC2)cc1 (stereo not given)	0.0%	1.5	6.8	-13.5	3.5	-15.9
CCOC(=O)C1CCN(Cc2ccc(OC)c(OCc3ccccc3)c2)CC1	-0.7%	-4.7	-0.9	-64.6*	12.4	-18.2
CCCc1nc(C(C)(C)O)c(C(=O)O)n1Cc1ccc(-c2ccccc2-c2nn[nH]n2)cc1	7.8%	-43.0*	-0.2	x	0.1	x
Cc1cc(=O)oc2cc(OC(C)C(=O)Nc3nccs3)ccc12 (stereo not given)	u	-37.0*	3.0	-4.0	3.0	-6.3
COc1ccc(NC(=O)C2(C)CCN2C(=O)c2ccc(C(C)(C)C)cc2)cc1OC (stereo not given)	x	x	x	21.8	x	3.5
FC(F)(F)c1ccccc1Cc1c(-c2ccc(Cl)cc2)nc2ccc(Br)cn12	x	x	x	-54.2*	x	-7.4
CCOc1ccc(CNS(=O)(=O)c2cc(-c3cc(C)no3)ccc2C)cc1OC	x	-3.5	-2.5	x	0.3	3.7
COc1cc2c(Nc3ccc(Br)cc3F)ncnc2cc1OCC1CCN(C)CC1	x	x	x	x	x	-10.9
Cc1ccc(C(=O)NNC(=S)NC(=O)c2ccco2)cc1	u	-10.8	-7.8	2.0	59.1*	13.2
Cc1ccc(/C=C/C(=O)Nc2ccc(S(=O)(=O)Nc3cc(C)nc(C)n3)cc2)cc1	u	-23.8	-2.1	6.5	-1.6	0.8
COc1ccc(OC)c(NC(=O)C(=O)N/N=C/c2ccccc2[N+](=O)[O-])c1	u	-34.5*	-6.7	-10.0	-0.5	-3.2
Cn1c(=O)[nH]c(=O)c2c1nc1n2CCN1Cc1ccccc1	2.6%	-60.9*	-7.3	-3.2	2.8	14.2
COc1ccccc1N1CCN(C(=O)CN2C(=O)COc3ccc(S(=O)(=O)N4CCOCC4)cc32)CC1	x	44.9	-0.9	x	-1.8	0.1
CC1(C)CC(=O)c2cc(OCC(=O)NCCCN3CCN(c4ccc(F)cc4)CC3)ccc2O1	-3.9%	-9.9	5.1	-80.8*	3.7	-53.8
COc1ccc(C(CNC(=O)COc2ccc(C)c(C)c2)N2CCCCC2)cc1 (stereo not given)	-7.9%	1.3	1.3	-100.0*	0.5	-17.2
CCN(CC)C(=O)c1c(-c2ccccc2)oc2ccc(O)cc12	0.2%	-30.8*	-2.6	-7.2	0.7	-8.3
COc1ccc(Cc2c(-c3ccccc3)nc3c(C)cc(Br)cn23)c(C)c1	x	x	x	0.0	x	-8.9
O=C1CC(=Nc2ccc([N+](=O)[O-])cc2)NN1c1c(Cl)cc(Cl)cc1Cl	x	x	x	u	x	2.0
CC(=O)c1ccc(N2CCN(S(=O)(=O)c3ccc(-c4cc(C(F)(F)F)on4)s3)CC2)cc1	x	-30.8*	-3.8	x	0.6	7.9
Cc1cccc(C2CC(=O)Nc3cc4c(cc32)OCO4)c1 (stereo not given)	x	-0.7	-3.0	x	15.2	5.2
